Reference: the supplement of paper PMC3545927
The list shows a part of the results. How many sequences the whole screen found active is unknown.

Molecular target: furin, P09958
Assay: furin cleavage Z-score vs untreated control; higher = more cleavage, active = 3.5 or more, inactive = 1 or less, 8 variable residues between constant flanks
How it was run: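 To give the cleavage Z-score, log read counts were set against furin-free reactions, lowess-adjusted and scaled by median absolute deviation. These counts came from PCR adapter-tagged, sequenced DNA released when purified furin cut 8-mer peptides fused to a cDNA oligonucleotide and held on magnetic beads by their N-terminus. Digests were 0.01 ml, 1:10 enzyme:substrate, in 50 mM HEPES pH 7.5 with CaCl2 and NaCl, for 7.5, 15 or 30 min.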

furin, P09958, sequence (P09958 whole entry): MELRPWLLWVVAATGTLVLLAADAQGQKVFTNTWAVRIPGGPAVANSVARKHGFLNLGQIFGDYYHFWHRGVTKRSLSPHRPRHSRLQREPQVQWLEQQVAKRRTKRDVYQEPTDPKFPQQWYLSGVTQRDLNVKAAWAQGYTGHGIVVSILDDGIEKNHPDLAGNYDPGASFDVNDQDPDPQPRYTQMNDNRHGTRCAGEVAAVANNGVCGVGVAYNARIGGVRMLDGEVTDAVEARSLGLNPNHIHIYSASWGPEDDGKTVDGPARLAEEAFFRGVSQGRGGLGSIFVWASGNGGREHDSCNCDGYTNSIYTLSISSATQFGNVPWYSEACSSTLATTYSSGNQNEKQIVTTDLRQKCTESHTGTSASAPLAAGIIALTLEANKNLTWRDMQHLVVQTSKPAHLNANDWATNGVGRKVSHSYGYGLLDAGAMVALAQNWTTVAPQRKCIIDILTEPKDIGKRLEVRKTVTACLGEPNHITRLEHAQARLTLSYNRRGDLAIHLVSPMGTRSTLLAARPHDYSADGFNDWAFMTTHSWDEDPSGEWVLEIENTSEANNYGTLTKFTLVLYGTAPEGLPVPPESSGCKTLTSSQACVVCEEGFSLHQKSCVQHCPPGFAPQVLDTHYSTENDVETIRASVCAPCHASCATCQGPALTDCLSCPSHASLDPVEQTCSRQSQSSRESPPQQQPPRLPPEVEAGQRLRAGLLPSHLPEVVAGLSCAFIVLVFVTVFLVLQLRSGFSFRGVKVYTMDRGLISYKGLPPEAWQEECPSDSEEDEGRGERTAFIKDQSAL

Row | Sequence | furin cleavage Z-score (7.5 min) | furin cleavage Z-score (15 min) | furin cleavage Z-score (30 min)
1 | CASAPPGDPPAGNASASA [HC1544] | -0.56 (inactive) | -0.28 (inactive) | -0.205 (inactive)
2 | CAQARRFRRSAGNASASA [FS-844] | 14.3 (active) | 14.1 (active) | 9.61 (active)
3 | CAFVQRFRRSAGNASASA [FS-236] | 11.9 (active) | 11.2 (active) | 9.2 (active)
4 | CAALGLERRSAGNASASA [FS-1444] | -0.628 (inactive) | -0.614 (inactive) | 0.553 (inactive)
5 | CAAPRRPRRPAGNASASA [FS-116] | 0.169 (inactive) | 0.142 (inactive) | 0.528 (inactive)
6 | CAAPRRFRRSAGNASASA [FS-399] | 9.1 (active) | 8.32 (active) | 8.51 (active)
7 | CAAPERERRSAGNASASA [FS-215] | 8.78 (active) | 11.7 (active) | 7.74 (active)
8 | CADEEVVTSTAGNASASA [HC2292] | 1.62 | 0.883 (inactive) | 1.1
9 | CATTPCSGSPAGNASASA [HC1939] | 0.991 (inactive) | -1.49 (inactive) | 0.61 (inactive)
10 | CAEVSCHRPSAGNASASA [HC2357] | 0.821 (inactive) | 0.257 (inactive) | -0.805 (inactive)
11 | CAVVCCSMDYAGNASASA [HC2071] | -0.0968 (inactive) | 0.0602 (inactive) | -0.172 (inactive)
12 | CATTECSGSWAGNASASA [HC1872] | -0.691 (inactive) | -0.533 (inactive) | -0.721 (inactive)
13 | CANNHVYRRSAGNASASA [FS-834] | 2.73 | 4.48 (active) | 3.35
14 | CAMEECSNHLAGNASASA [HC1741] | -0.217 (inactive) | 1.15 | 0.956 (inactive)
15 | CAALIRKLRDAGNASASA [FS-1303] | 10.1 (active) | 10.2 (active) | 7.71 (active)
16 | CAACARKFRDAGNASASA [FS-1] | 0.95 (inactive) | -0.474 (inactive) | -0.446 (inactive)
17 | CAALARSHRDAGNASASA [FS-1183] | 3.5 (active) | 2.5 | 3.98 (active)
18 | CAALARKMIGAGNASASA [HC622] | -0.391 (inactive) | -0.298 (inactive) | -0.269 (inactive)
19 | CAEMEVPCHRAGNASASA [HC2446] | 1.88 | 3.24 | 0.262 (inactive)
20 | CAELTPAETTAGNASASA [HC925] | -0.725 (inactive) | 0.302 (inactive) | -0.347 (inactive)
21 | CAKPTLHGPTAGNASASA [HC968] | 0.718 (inactive) | 0.412 (inactive) | -0.00703 (inactive)
22 | CAAPTRARRTAGNASASA [FS-1111] | 9.32 (active) | 8.24 (active) | 6.87 (active)
23 | CAGKARARRTAGNASASA [FS-782] | 7.77 (active) | 7.95 (active) | 6.06 (active)
24 | CAVLVLNPSVAGNASASA [HC786] | 1.78 | -1.12 (inactive) | 0.0915 (inactive)
25 | CAEVVTQTWVAGNASASA [HC159] | -0.939 (inactive) | 1.5 | 1.45
26 | CAMEETSQHLAGNASASA [HC16] | 0.191 (inactive) | 1.87 | 1.08
